Data published in PubChem BioAssay (EPA / NIEHS).
Several values for one entry are separate records, joined by “and”; a condition that tells them apart may be missing. Equal entries are not always repeated. Some structures have more than one record in an assay (separate samples or runs), and their calls can disagree. Activity calls are given as the source filed them. How the source made its calls: active means hit-call score of the fitted dose curve at least 0.9, where 1 is the maximum; inactive means score below 0.9.

Experiments:
[1] = ATG_ISRE_CIS: Attagene CIS-FACTORIAL HepG2 Assay for human Interferon Regulatory Factor 1 (IRF1) binding to an Interferon-Stimulated Response Element (ISRE) (AID 2282948); details: HepG2 ISRE cis-reporter (Attagene), mRNA transcription readout; actives raise or lower the signal
In short: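 Quantitation relies on labelled RT-PCR fragments separated by capillary electrophoresis. Human HepG2 cells bearing cis-promoter reporter constructs were treated 24 h; DMSO served as baseline for bidirectional fitting.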

[2] = ATG_M_32_CIS: Attagene CIS-FACTORIAL HepG2 Assay for M32 Transcription Factor (Internal Marker) (AID 2282949); details: HepG2 Attagene cis-factorial M32 reporter, mRNA; actives raise or lower the signal;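 further: background control marker of the multiplexed CIS panel rather than a real target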
In short: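 Fluorescent capillary electrophoresis peaks of HpaI-digested, FAM-labelled RT-PCR reporter products give the signal. Source: transiently transfected human liver HepG2 cells, 24 h after chemical dosing; bidirectional fitting against DMSO.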

[3] = ATG_M_06_CIS: Attagene CIS-FACTORIAL HepG2 Assay for M06 Transcription Factor (Internal Marker) (AID 2282950); details: HepG2 Attagene CIS-FACTORIAL M06 internal marker reporter; actives raise or lower the signal
In short: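 One of many multiplexed endpoints: HepG2 reporter mRNA after 24 h dosing, detected by RT-PCR and capillary electrophoresis fluorescence; gain or loss of signal analysed against DMSO.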

[4] = target: Hypoxia-inducible factor 1-alpha (Homo sapiens) (UniProt Q16665); assay: ATG_HIF1a_CIS: Attagene CIS-FACTORIAL HepG2 Assay for human Hypoxia Inducible Factor 1 (HIF1A) (AID 2282951); details: HepG2 Attagene cis-factorial HIF1a reporter transcription; actives raise or lower the signal
Sequence of Hypoxia-inducible factor 1-alpha (Homo sapiens) (Q16665 whole entry, looked up): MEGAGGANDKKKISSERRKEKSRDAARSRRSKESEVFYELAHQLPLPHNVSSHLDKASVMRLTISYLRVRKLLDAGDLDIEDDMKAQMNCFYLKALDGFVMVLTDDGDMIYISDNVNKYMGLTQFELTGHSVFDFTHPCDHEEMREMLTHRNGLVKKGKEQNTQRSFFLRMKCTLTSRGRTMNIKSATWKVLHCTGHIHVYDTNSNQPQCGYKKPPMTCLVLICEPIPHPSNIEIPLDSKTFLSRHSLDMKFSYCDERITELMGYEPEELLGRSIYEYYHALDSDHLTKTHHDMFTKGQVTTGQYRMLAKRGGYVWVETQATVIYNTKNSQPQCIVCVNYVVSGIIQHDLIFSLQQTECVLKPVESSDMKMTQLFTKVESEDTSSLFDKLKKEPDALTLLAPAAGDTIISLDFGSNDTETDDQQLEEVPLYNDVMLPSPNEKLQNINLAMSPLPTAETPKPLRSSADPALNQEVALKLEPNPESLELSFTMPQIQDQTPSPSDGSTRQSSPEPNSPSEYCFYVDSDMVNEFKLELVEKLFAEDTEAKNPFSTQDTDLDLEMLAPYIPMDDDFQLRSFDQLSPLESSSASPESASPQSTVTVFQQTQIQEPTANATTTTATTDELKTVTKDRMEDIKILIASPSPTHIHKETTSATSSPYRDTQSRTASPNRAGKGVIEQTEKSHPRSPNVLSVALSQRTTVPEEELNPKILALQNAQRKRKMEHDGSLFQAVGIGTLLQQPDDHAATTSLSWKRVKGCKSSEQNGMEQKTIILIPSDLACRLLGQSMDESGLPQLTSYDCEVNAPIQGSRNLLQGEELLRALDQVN
In short: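 Dosed 24 h, transfected HepG2 cells yielded total RNA whose reporter transcripts were RT-PCR-amplified and sized by capillary electrophoresis using fluorescent labelling; DMSO defined baseline, with gain and loss of signal both fitted.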

[5] = target: Hepatocyte nuclear factor 6 (Homo sapiens) (UniProt Q9UBC0); assay: ATG_HNF6_CIS: Attagene CIS-FACTORIAL HepG2 Assay for human Hepatocyte Nuclear Factor 6 (HNF6) (AID 2282952); details: HepG2 Attagene cis-factorial HNF6 reporter transcription; actives raise or lower the signal
Sequence of Hepatocyte nuclear factor 6 (Homo sapiens) (Q9UBC0 whole entry, looked up, the tested form may be a part): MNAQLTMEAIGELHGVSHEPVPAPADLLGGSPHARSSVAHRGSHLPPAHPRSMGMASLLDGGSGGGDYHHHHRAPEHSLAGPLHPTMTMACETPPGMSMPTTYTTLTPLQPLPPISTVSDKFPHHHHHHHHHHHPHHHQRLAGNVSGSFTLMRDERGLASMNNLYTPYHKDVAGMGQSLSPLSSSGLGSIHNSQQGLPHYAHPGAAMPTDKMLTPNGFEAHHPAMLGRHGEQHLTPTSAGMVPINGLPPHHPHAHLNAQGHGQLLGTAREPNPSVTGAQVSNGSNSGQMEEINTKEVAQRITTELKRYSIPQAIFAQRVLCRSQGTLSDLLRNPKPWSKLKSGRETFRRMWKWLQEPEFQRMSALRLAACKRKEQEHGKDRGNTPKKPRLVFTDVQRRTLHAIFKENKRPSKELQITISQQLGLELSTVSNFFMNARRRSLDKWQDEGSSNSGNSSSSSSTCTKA
In short: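 HepG2 cells transiently transfected with cis-element-driven multiplexed reporter units measuring endogenous transcription factor activity. After 24 h exposure, reporter mRNA quantified by RT-PCR, FAM-labelled fragments and capillary electrophoresis; bidirectional fitting versus DMSO.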

[6] = target: Heat shock factor protein 1 (Homo sapiens) (UniProt Q00613); assay: ATG_HSE_CIS: Attagene CIS-FACTORIAL HepG2 Assay for human Heat Shock Transcription Factor 1 (HSE) (AID 2282953); details: HepG2 HSE cis-reporter, Attagene RNA transcription; actives raise or lower the signal
Sequence of Heat shock factor protein 1 (Homo sapiens) (Q00613 whole entry, looked up): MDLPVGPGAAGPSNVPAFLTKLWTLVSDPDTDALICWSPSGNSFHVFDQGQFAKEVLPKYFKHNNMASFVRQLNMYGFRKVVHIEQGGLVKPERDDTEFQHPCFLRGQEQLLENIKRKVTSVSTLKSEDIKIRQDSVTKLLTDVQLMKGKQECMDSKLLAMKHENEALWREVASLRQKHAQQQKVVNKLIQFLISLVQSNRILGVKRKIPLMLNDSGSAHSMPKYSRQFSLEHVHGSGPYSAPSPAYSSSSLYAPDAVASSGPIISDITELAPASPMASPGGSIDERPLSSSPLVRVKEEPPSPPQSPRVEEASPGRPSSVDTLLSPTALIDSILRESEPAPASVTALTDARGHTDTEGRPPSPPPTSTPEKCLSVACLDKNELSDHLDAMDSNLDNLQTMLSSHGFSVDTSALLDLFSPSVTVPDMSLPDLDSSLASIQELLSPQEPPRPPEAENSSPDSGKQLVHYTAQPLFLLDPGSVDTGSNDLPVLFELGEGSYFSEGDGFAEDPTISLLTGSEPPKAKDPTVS
In short: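 Using HepG2 with transfected cis-driven reporter constructs, compound effects on endogenous factor activity are scored as reporter mRNA change at 24 h. Detection: RT-PCR, HpaI digestion, capillary electrophoresis; bidirectional fitting to DMSO.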

[7] = ATG_MRE_CIS: Attagene CIS-FACTORIAL HepG2 Assay for human Metal Responsive Element (MRE) (AID 2282954); details: HepG2 MRE cis-reporter transcription, Attagene multiplex; actives raise or lower the signal
In short: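 Transient MRTU transfection of HepG2 (FuGene 6); 24 h dosing; total RNA → oligo(dT) RT, PCR, 6-FAM primer extension, HpaI cut, CE. Bidirectional fit vs DMSO.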

[8] = ATG_PBREM_CIS: Attagene CIS-FACTORIAL HepG2 Assay for human Phenobarbital-responsive Enhancer Module (PBREM) (AID 2282955); details: HepG2 PBREM cis-reporter, Attagene multiplexed transcription; actives raise or lower the signal
In short: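 Transfected liver-derived HepG2 cells exposed 24 h; PBREM reporter transcript quantified via RT-PCR and capillary electrophoresis, with activity in either direction referenced to DMSO.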

[9] = target: Paired box protein Pax-6 (Homo sapiens) (UniProt P26367); assay: ATG_Pax6_CIS: Attagene CIS-FACTORIAL HepG2 Assay for human Paired Box 6 (PAX6) (AID 2282956); details: HepG2 CIS-FACTORIAL PAX6 reporter transcription, RNA readout; actives raise or lower the signal
Sequence of Paired box protein Pax-6 (Homo sapiens) (P26367 whole entry, looked up): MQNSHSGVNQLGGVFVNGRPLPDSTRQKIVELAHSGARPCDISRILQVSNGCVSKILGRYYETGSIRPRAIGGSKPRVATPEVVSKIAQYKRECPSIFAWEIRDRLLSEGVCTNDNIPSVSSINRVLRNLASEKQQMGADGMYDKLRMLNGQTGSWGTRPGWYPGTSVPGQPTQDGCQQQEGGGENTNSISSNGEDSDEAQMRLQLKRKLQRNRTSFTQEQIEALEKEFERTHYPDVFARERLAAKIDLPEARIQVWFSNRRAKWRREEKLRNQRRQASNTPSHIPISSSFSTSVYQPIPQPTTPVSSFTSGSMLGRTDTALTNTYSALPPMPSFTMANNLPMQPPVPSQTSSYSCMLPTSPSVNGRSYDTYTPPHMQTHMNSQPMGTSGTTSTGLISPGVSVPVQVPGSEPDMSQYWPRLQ
In short: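 After twenty-four hours of chemical exposure, transfected HepG2 cells are harvested for RNA. Cis-promoter reporter transcripts are amplified, fluorescently labelled and sized by capillary electrophoresis, with gain and loss of signal scored against DMSO.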

[10] = ATG_PXRE_CIS: Attagene CIS-FACTORIAL HepG2 Assay for human Pregnane X Receptor Element (PXRE) (AID 2282957); details: HepG2 Attagene CIS-FACTORIAL PXRE reporter, mRNA; actives raise or lower the signal
In short: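 HepG2 cells transiently transfected with cis-element-driven multiplexed reporter units; after 24 h chemical exposure, reporter mRNA measured by RT-PCR, 6-FAM labelling, HpaI digestion and capillary electrophoresis. Bidirectional fitting relative to DMSO.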

[11] = ATG_RORE_CIS: Attagene CIS-FACTORIAL HepG2 Assay for human RAR-related Orphan Receptor Element (RORE) (AID 2282959); details: HepG2 Attagene cis-factorial RORE reporter, mRNA; actives raise or lower the signal
In short: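 Transiently transfected HepG2 reporter cells were treated 24 h. Reporter transcripts were detected by RT-PCR and capillary electrophoresis, with bidirectional fitting against DMSO.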

[12] = ATG_SREBP_CIS: Attagene CIS-FACTORIAL HepG2 Assay for human Sterol Regulatory Element Binding (SREBP) (AID 2282962); details: HepG2 Attagene cis-factorial SREBP reporter, mRNA; actives raise or lower the signal
In short: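 Twenty-four hours after chemical dosing of transfected HepG2 cultures, reporter RNA was converted to cDNA, amplified, end-labelled with 6-FAM and resolved by capillary electrophoresis. Responses were fitted relative to DMSO.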

[13] = target: Signal transducer and activator of transcription 3 (Homo sapiens) (UniProt P40763); assay: ATG_STAT3_CIS: Attagene CIS-FACTORIAL HepG2 Assay for human Signal Transducer and Activator of Transcription 3 (STAT3) (AID 2282963); details: HepG2, Attagene cis-factorial STAT3 reporter transcription; actives raise or lower the signal
Sequence of Signal transducer and activator of transcription 3 (Homo sapiens) (P40763 whole entry, looked up): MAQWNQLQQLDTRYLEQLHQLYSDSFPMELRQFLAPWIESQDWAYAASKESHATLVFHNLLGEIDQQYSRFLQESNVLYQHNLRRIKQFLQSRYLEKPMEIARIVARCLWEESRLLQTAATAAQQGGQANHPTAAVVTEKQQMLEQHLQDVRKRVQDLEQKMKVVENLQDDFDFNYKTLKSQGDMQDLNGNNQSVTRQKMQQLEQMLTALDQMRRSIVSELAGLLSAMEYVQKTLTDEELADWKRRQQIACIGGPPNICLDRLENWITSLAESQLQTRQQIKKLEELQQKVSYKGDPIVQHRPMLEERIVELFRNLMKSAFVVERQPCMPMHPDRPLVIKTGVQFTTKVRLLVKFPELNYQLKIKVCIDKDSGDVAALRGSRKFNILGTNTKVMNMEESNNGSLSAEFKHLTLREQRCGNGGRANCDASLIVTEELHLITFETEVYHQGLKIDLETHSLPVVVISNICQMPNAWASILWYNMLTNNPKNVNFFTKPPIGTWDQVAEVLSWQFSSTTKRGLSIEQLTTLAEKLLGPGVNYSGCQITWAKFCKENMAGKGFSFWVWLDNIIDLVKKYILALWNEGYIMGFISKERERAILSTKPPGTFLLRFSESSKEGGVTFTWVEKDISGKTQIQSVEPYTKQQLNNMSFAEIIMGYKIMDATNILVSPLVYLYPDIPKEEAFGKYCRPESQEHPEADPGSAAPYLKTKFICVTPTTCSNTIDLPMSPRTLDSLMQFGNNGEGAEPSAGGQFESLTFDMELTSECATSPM
In short: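 Endogenous STAT3-responsive cis-element activity was read in transiently transfected HepG2 cells after 24 h treatment. Reporter transcripts were quantified via RT-PCR and capillary electrophoresis, with DMSO as negative control and bidirectional curve fitting.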

[14] = ATG_TA_CIS: Attagene CIS-FACTORIAL HepG2 Assay for human TA Basal Promoter (AID 2282964); details: HepG2 Attagene CIS-factorial TA basal promoter reporter; actives raise or lower the signal
In short: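 Transient MRTU transfection of HepG2 preceded 24 h compound exposure. Reporter mRNA levels were then read by RT-PCR with capillary electrophoresis, and this background-control endpoint was fitted bidirectionally to DMSO.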

[15] = ATG_TCF_b_cat_CIS: Attagene CIS-FACTORIAL HepG2 Assay for human T-Cell-Factor with beta-catenin (TCF/b-cat) (AID 2282965); details: HepG2 TCF/beta-catenin cis-reporter transcription, actives raise or lower the signal
In short: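 Endogenous TCF/LEF activity read as reporter transcript level via RT-PCR and capillary electrophoresis fluorescence in transfected HepG2, 24 h exposure; gain or loss of signal fitted against DMSO controls.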

[16] = ATG_TAL_CIS: Attagene CIS-FACTORIAL HepG2 Assay for human TAL Basal Promoter (AID 2282966); details: HepG2 Attagene cis-factorial TAL promoter reporter; actives raise or lower the signal;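 further: background control endpoint measuring basal TAL promoter reporter mRNA not a specific factor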
In short: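 HepG2 cells transiently transfected with multiplexed cis-promoter reporter units, dosed 24 h. Reporter mRNA quantified by RT-PCR, 6-FAM labelling, HpaI digestion and capillary electrophoresis; TAL basal promoter serves as background control, fitted bidirectionally versus DMSO.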

[17] = ATG_TGFb_CIS: Attagene CIS-FACTORIAL HepG2 Assay for human Transforming Growth Factor (TGF) (AID 2282967); details: HepG2 Attagene CIS TGFb reporter, mRNA transcription; actives raise or lower the signal
In short: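 After a 24-hour incubation with compound, transfected HepG2 cells were lysed for RNA; reporter cDNA was amplified, fluorescently end-labeled and separated by CE. DMSO served as baseline for bidirectional fits.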

[18] = ATG_PPRE_CIS: Attagene CIS-FACTORIAL HepG2 Assay for human Peroxisome Proliferator-activated Response Element (PPRE) (AID 2282958); details: HepG2 PPRE cis-element reporter, Attagene transcription factor profiling; actives raise or lower the signal
In short: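 Measured endpoint: PPRE-controlled reporter mRNA, detected by RT-PCR and capillary electrophoresis fluorescence, from transiently transfected HepG2 cells 24 h after dosing. Curves fitted in both directions using DMSO baseline.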

[19] = ATG_Sox_CIS: Attagene CIS-FACTORIAL HepG2 Assay for human SRY-box transcription factor (SOX) (AID 2282960); details: HepG2 Attagene cis-factorial SOX reporter, mRNA; actives raise or lower the signal
In short: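 Gain- or loss-of-signal endpoint, fitted bidirectionally with DMSO as negative control. Based on reporter mRNA from transfected HepG2 cells harvested 24 h post-treatment and quantified via RT-PCR and capillary electrophoresis.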

[20] = target: Transcription factor Sp1 (Homo sapiens) (UniProt P08047); assay: ATG_Sp1_CIS: Attagene CIS-FACTORIAL HepG2 Assay for human Specificity Protein 1 (Sp1) (AID 2282961); details: HepG2 Sp1 cis-reporter transcription, actives raise or lower the signal
Sequence of Transcription factor Sp1 (Homo sapiens) (P08047 whole entry, looked up, the tested form may be a part): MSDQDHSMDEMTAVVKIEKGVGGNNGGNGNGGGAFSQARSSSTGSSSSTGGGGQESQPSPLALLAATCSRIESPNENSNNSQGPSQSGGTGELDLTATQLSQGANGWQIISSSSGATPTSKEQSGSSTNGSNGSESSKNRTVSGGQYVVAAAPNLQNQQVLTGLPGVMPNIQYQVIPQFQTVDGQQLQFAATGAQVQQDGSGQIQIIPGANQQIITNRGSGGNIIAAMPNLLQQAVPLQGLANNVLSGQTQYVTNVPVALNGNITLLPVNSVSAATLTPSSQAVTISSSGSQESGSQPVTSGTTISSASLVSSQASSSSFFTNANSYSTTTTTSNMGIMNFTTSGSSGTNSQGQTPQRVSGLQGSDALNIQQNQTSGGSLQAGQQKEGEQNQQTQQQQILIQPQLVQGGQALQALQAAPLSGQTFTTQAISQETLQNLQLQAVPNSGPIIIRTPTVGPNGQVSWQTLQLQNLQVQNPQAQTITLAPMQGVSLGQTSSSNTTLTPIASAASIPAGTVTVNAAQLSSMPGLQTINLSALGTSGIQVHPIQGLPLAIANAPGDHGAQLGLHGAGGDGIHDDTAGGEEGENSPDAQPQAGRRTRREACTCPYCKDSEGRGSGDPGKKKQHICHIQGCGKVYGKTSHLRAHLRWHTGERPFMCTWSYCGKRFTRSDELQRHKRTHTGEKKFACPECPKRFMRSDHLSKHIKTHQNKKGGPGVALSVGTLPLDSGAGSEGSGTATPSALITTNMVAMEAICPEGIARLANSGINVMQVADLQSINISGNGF
In short: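 Endpoint reflects endogenous Sp1 transcriptional activity, not an exogenous fusion protein: HepG2 cells with transfected cis-regulated reporters, 24 h dosing, RT-PCR/capillary electrophoresis mRNA read-out, DMSO-normalised bidirectional fit.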

Measured: AC50

CCCCCCCCCCCC[N+](C)(C)Cc1ccccc1
inactive: [1] | [2] | [3] | [4] | [5] | [6] | [7] | [8] | [9] | [10] | [11] | [12] | [13] | [14] | [15] | [16] | [17]
active: [2] 20.3 µM | [5] 17.6 µM | [6] 18.7 µM | [14] 17.7 µM

O=C1OC2(c3ccccc31)c1cc(I)c(O)c(I)c1Oc1c2cc(I)c(O)c1I
active: [4] 21.2 µM and 34.4 µM | [7] 36.3 µM and 35.2 µM | [8] 21 µM and 18.6 µM | [9] 37.6 µM | [10] 12.8 µM and 4.37 µM and 8.03 µM | [11] 34.5 µM and 28.1 µM | [17] 93.8 µM
inactive: [1] | [2] | [3] | [4] | [5] | [6] | [7] | [8] | [9] | [11] | [12] | [13] | [14] | [15] | [16] | [17]

C=CC(=O)OCCC(F)(F)C(F)(F)C(F)(F)C(F)(F)C(F)(F)C(F)(F)C(F)(F)C(F)(F)F
inactive: all assays above

COc1cc([N+](=O)[O-])ccc1N
inactive: all assays above

NC(=NCCCCCCN=C(N)/N=C(\N)Nc1ccc(Cl)cc1)/N=C(\N)Nc1ccc(Cl)cc1
active: [1] 5.9 µM and 6.55 µM | [2] 23.4 µM and 23.8 µM | [7] 2.62 µM and 2.68 µM and 1.87 µM | [8] 4.31 µM | [19] 22.1 µM and 25.5 µM | [20] 159 µM and 23.3 µM | [12] 23.3 µM | [15] 23 µM and 25.4 µM | [16] 119 µM | [17] 0.0763 µM
inactive: [1] | [2] | [3] | [4] | [6] | [8] | [9] | [10] | [19] | [20] | [12] | [13] | [14] | [15] | [16] | [17]

NC(C(F)(F)F)C(F)(F)F
inactive: all assays above
